Test results as given in PubChem BioAssay (NCI).
The panel holds about 79,000 compounds, 15% with a hit somewhere; the sample as a whole holds those more often. Active and inactive are the calls of the source. Rule as the data show it: active = growth inhibition above about 70%; inactive = the rest.

What was measured:
[1] = NCI Yeast Anticancer Drug Screen. Data for the rad52 strain (AID 147);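 also: 0% = growth of vehicle-treated control cultures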; details: S. cerevisiae rad52 mutant growth inhibition, active compounds read high
How it was run: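 Read-out: growth inhibition versus vehicle-treated controls. Cells were a DNA repair-deficient yeast strain treated with compounds.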

[2] = NCI Yeast Anticancer Drug Screen. Data for the wt1 strain (AID 149);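 also: 0% = growth of vehicle-treated wt1 cultures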; details: S. cerevisiae wt1 strain (SPY 50644) growth inhibition, active compounds read high
How it was run: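 wt1 yeast, compound-treated; % growth inhibition vs vehicle control.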

[3] = NCI Yeast Anticancer Drug Screen. Data for the rad50EPP+ strain (AID 151);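 also: 0% = growth of vehicle-treated control cultures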; details: S. cerevisiae rad50 mutant strain, active compounds read high
How it was run: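 Growth inhibition read against vehicle controls in rad50EPP+ yeast, a strain altered in DNA damage repair, after compound exposure.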

[4] = NCI Yeast Anticancer Drug Screen. Data for the mgt1 strain (AID 153); details: S. cerevisiae mgt1 mutant growth inhibition, active compounds read high
How it was run: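 mgt1 yeast grown with test compound; read-out is growth inhibition versus vehicle-treated cultures.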

[5] = NCI Yeast Anticancer Drug Screen. Data for the rad50 strain (AID 155);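 also: 0% = growth of vehicle-only cultures of the same strain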; details: S. cerevisiae rad50 strain growth inhibition, active compounds read high
How it was run: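 Genetically altered yeast (DNA repair pathway); compound treatment; growth inhibition vs vehicle ctrl.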

[6] = NCI Yeast Anticancer Drug Screen. Data for the mec2-1 strain (AID 157); details: S. cerevisiae mec2-1 strain, active compounds read high
How it was run: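 Yeast mec2-1 mutant treated with compound. Readout: growth inhibition vs vehicle controls.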

[7] = NCI Yeast Anticancer Drug Screen. Data for the sgs1 mgt1 strain (AID 161);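 also: 0% = growth of cultures given vehicle only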; details: S. cerevisiae sgs1 mgt1 strain, active compounds read high
How it was run: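 Genetically altered yeast, compound exposure, growth inhibition relative to vehicle.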

[8] = NCI Yeast Anticancer Drug Screen. Data for the CLN2oe strain (AID 163);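 also: 0% = growth of vehicle-only control cultures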; details: S. cerevisiae CLN2oe strain, active compounds read high
How it was run: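 Read-out: yeast growth inhibition, expressed relative to vehicle-only controls. The strain bears an engineered cell-cycle alteration.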

[9] = NCI Yeast Anticancer Drug Screen. Data for the cln2 rad14 strain (AID 165);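 also: 0% = growth equal to vehicle treated cultures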; details: S. cerevisiae cln2 rad14 strain, active compounds read high
How it was run: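 cln2 rad14 yeast strain; compound exposure; growth inhibition read vs vehicle controls.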

[10] = NCI Yeast Anticancer Drug Screen. Data for the bub3 strain (AID 167); details: S. cerevisiae bub3 mutant strain, active compounds read high
How it was run: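 Yeast carrying a defined mutation is treated with each compound, and growth is compared with that of vehicle-exposed cells to give inhibition.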

[11] = NCI Yeast Anticancer Drug Screen. Data for the wt2 strain (AID 169);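 also: 0% = growth of vehicle-treated yeast cultures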; details: S. cerevisiae wt2 strain growth inhibition, active compounds read high
How it was run: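 Read-out: growth inhibition versus vehicle-treated control cultures after compound exposure of the yeast strain.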

[12] = NCI Yeast Anticancer Drug Screen. Data for the mlh1 strain (AID 171);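 also: 0% = growth of vehicle-treated control cultures of the same strain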; details: S. cerevisiae mlh1 strain growth inhibition, active compounds read high
How it was run: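 Read-out: growth inhibition versus vehicle controls. Strain: engineered yeast with a defined DNA repair or cell cycle defect, compound-treated.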

[13] = NCI Yeast Anticancer Drug Screen. Data for the sgs1 strain (AID 173);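 also: 0% = growth of vehicle-only control cultures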; details: S. cerevisiae sgs1 mutant, active compounds read high
How it was run: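 Read-out: yeast growth inhibition relative to vehicle controls, following compound exposure of a strain with a defined DNA repair/cell cycle alteration.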

[14] = NCI Yeast Anticancer Drug Screen. Data for the mlh1 rad18 strain (AID 175); details: S. cerevisiae mlh1 rad18 strain growth inhibition, active compounds read high
How it was run: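 Yeast w/ defined DNA-repair lesions; compound exposure; growth vs vehicle controls → % inhibition.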

[15] = NCI Yeast Anticancer Drug Screen. Data for the rad18 strain (AID 177); details: S. cerevisiae rad18 mutant growth inhibition, active compounds read high
How it was run: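 Readout: growth inhibition vs vehicle controls. Cells: genetically altered yeast strain, DNA repair defect.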

[16] = NCI Yeast Anticancer Drug Screen. Data for the rad14 strain (AID 159);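 also: 0% = growth of vehicle-treated control cultures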; details: S. cerevisiae rad14 strain growth inhibition, active compounds read high
How it was run: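 Test compounds were applied to a repair-deficient yeast strain. Its growth was then compared with that of cultures given vehicle alone, and inhibition was expressed relative to those controls.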

[17] = at 5.0 µM (retest, dose inferred, filed as 0.5)
[18] = at 50.0 µM (retest, dose inferred, filed as 5.0)

Measured: growth inhibition

CC1(C)OC(=O)C(=Cc2ccc([N+](=O)[O-])s2)C(=O)O1
inactive: [1]; at 1.2 µM -17% | [1]; at 3.7 µM -35% | [1]; at 11.0 µM -31% | [1]; at 33.0 µM -14% | [2]; at 1.2 µM -28% | [2]; at 3.7 µM -33% | [2]; at 11.0 µM -14% | [2]; at 33.0 µM 32% | [2]; at 100.0 µM 35% | [3]; at 1.2 µM -17% | [3]; at 3.7 µM -20% | [3]; at 11.0 µM -2% | [4]; at 1.2 µM -8% | [4]; at 3.7 µM 15% | [4]; at 11.0 µM 26% | [4]; at 100.0 µM 50% | [5]; at 1.2 µM -9% | [5]; at 3.7 µM -7% | [5]; [17] 28% | [5]; at 11.0 µM -13% | [5]; at 33.0 µM -6% | [5]; at 50.0 µM 68.6% | [6]; at 1.2 µM -28% | [6]; at 3.7 µM -5% | [6]; [17] 23% | [6]; at 11.0 µM -23% | [6]; at 33.0 µM 12% | [7]; [17] 56% | [8]; at 1.2 µM 14% | [8]; at 3.7 µM 26% | [8]; at 11.0 µM 29% | [8]; at 33.0 µM 63% | [9]; [17] 47% | [9]; at 50.0 µM 30.8% | [10]; at 1.2 µM -18% | [10]; at 3.7 µM -13% | [10]; [17] 48% | [10]; at 11.0 µM -8% | [10]; at 33.0 µM 60% | [10]; at 100.0 µM 5% | [11]; at 1.2 µM 0% | [11]; at 3.7 µM -9% | [11]; at 11.0 µM -7% | [11]; at 33.0 µM 62% | [12]; at 1.2 µM -28% | [12]; at 3.7 µM -24% | [12]; at 11.0 µM -33% | [12]; at 33.0 µM 38% | [13]; at 1.2 µM -31% | [13]; at 3.7 µM -25% | [13]; at 11.0 µM -15% | [13]; at 33.0 µM 48% | [14]; [17] 10% | [14]; [18] 51% | [15]; at 1.2 µM 10% | [15]; at 3.7 µM 21% | [15]; at 11.0 µM 32% | [15]; at 100.0 µM 69%
active: [1]; at 100.0 µM 98% | [3]; at 33.0 µM 86% | [3]; at 100.0 µM 88% | [4]; at 33.0 µM 95% | [5]; [18] 89% | [5]; at 100.0 µM 98% | [6]; [18] 99% | [6]; at 50.0 µM 89.3% | [6]; at 100.0 µM 70% | [7]; [18] 100% | [7]; at 50.0 µM 90% | [8]; at 100.0 µM 97% | [9]; [18] 81% | [10]; [18] 100% | [10]; at 50.0 µM 85% | [11]; at 100.0 µM 71% | [12]; at 100.0 µM 71% | [13]; at 100.0 µM 98% | [14]; at 50.0 µM 92.3% | [15]; at 33.0 µM 85%

O=C(NCCCCN(CCCNC(=O)C(F)(F)F)Cc1ccccc1)C(F)(F)F
active: [5]; [18] 90%
inactive: [1]; at 1.2 µM 30% | [1]; at 3.7 µM 36% | [1]; at 11.0 µM 31% | [1]; at 33.0 µM 33% | [1]; at 100.0 µM 35% | [2]; at 1.2 µM 5% | [2]; at 3.7 µM 9% | [2]; at 11.0 µM 4% | [2]; at 33.0 µM 6% | [2]; at 100.0 µM -10% | [3]; at 1.2 µM 5% | [3]; at 3.7 µM -6% | [3]; at 11.0 µM 4% | [3]; at 33.0 µM -2% | [3]; at 100.0 µM -18% | [4]; at 1.2 µM 22% | [4]; at 3.7 µM 33% | [4]; at 11.0 µM 32% | [4]; at 33.0 µM 26% | [4]; at 100.0 µM 7% | [5]; at 1.2 µM 32% | [5]; at 3.7 µM 33% | [5]; [17] 39% | [5]; at 11.0 µM 40% | [5]; at 33.0 µM 33% | [5]; at 50.0 µM -5.5% | [5]; at 100.0 µM 27% | [16]; at 1.2 µM 16% | [16]; at 3.7 µM 16% | [16]; at 11.0 µM 15% | [16]; at 33.0 µM 11% | [16]; at 100.0 µM -10% | [7]; [17] -19% | [7]; [18] -11% | [7]; at 50.0 µM -5.75% | [8]; at 1.2 µM 13% | [8]; at 3.7 µM 3% | [8]; at 11.0 µM 6% | [8]; at 33.0 µM 12% | [8]; at 100.0 µM -3% | [9]; [17] 14% | [9]; [18] 8% | [9]; at 50.0 µM 26.9% | [10]; at 1.2 µM 11% | [10]; at 3.7 µM 0% | [10]; [17] 7% | [10]; at 11.0 µM 0% | [10]; at 33.0 µM -7% | [10]; [18] 0% | [10]; at 50.0 µM -14% | [10]; at 100.0 µM 0% | [11]; at 1.2 µM -4% | [11]; at 3.7 µM -6% | [11]; at 11.0 µM 2% | [11]; at 33.0 µM -12% | [11]; at 100.0 µM -12% | [12]; at 1.2 µM 22% | [12]; at 3.7 µM 33% | [12]; at 11.0 µM 32%
